Assay results taken from PubChem BioAssay (NCI).
The panel holds about 79,000 compounds, 15% with a hit somewhere; the sample as a whole holds those more often. Rule as the data show it: active = growth inhibition above about 70%; inactive = the rest.

Tests used:
[1] = NCI Yeast Anticancer Drug Screen. Data for the wt1 strain (AID 149);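 also: 0% = growth of vehicle-treated wt1 cultures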; conditions: S. cerevisiae wt1 strain (SPY 50644) growth inhibition, hits give high values
How it was run: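 Growth inhibition read against vehicle controls after compound exposure of the wt1 yeast strain.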

[2] = NCI Yeast Anticancer Drug Screen. Data for the rad50EPP+ strain (AID 151);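 also: 0% = growth of vehicle-treated control cultures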; conditions: S. cerevisiae rad50 mutant strain, hits give high values
How it was run: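 Measured: growth inhibition of rad50EPP+ yeast. Reference: vehicle-treated controls. Screen uses strains with defined genetic alterations in DNA damage repair or cell cycle control.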

[3] = NCI Yeast Anticancer Drug Screen. Data for the rad50 strain (AID 155);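 also: 0% = growth of vehicle-only cultures of the same strain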; conditions: S. cerevisiae rad50 strain growth inhibition, hits give high values
How it was run: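 Readout: growth inhibition relative to vehicle-treated cultures. Compound exposure was carried out in a genetically defined yeast strain deficient in DNA damage repair.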

[4] = NCI Yeast Anticancer Drug Screen. Data for the mec2-1 strain (AID 157); conditions: S. cerevisiae mec2-1 strain, hits give high values
How it was run: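 Compounds were applied to mec2-1 yeast cells. Their growth was then compared with that of vehicle-treated cultures to give growth inhibition.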

[5] = NCI Yeast Anticancer Drug Screen. Data for the sgs1 mgt1 strain (AID 161);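 also: 0% = growth of cultures given vehicle only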; conditions: S. cerevisiae sgs1 mgt1 strain, hits give high values
How it was run: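 Compounds are added to genetically altered yeast, and growth is compared with cultures given vehicle alone to give percent inhibition.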

[6] = NCI Yeast Anticancer Drug Screen. Data for the CLN2oe strain (AID 163);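 also: 0% = growth of vehicle-only control cultures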; conditions: S. cerevisiae CLN2oe strain, hits give high values
How it was run: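 Cells of an engineered yeast line with disturbed cell-cycle regulation are treated with compound. Inhibition of growth is then calculated relative to the vehicle-treated reference.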

[7] = NCI Yeast Anticancer Drug Screen. Data for the cln2 rad14 strain (AID 165);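 also: 0% = growth equal to vehicle treated cultures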; conditions: S. cerevisiae cln2 rad14 strain, hits give high values
How it was run: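 Strain: cln2 rad14 yeast, altered in cell cycle control and DNA damage repair. Read-out: growth inhibition vs vehicle.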

[8] = NCI Yeast Anticancer Drug Screen. Data for the bub3 strain (AID 167); conditions: S. cerevisiae bub3 mutant strain, hits give high values
How it was run: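 Readout: yeast growth inhibition, expressed relative to vehicle-only wells. The test organism is a mutant strain from a panel with lesions in DNA repair or checkpoint genes.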

[9] = NCI Yeast Anticancer Drug Screen. Data for the wt2 strain (AID 169);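 also: 0% = growth of vehicle-treated yeast cultures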; conditions: S. cerevisiae wt2 strain growth inhibition, hits give high values
How it was run: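 Growth of compound-treated yeast is measured and expressed as inhibition relative to vehicle-only controls.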

[10] = NCI Yeast Anticancer Drug Screen. Data for the mlh1 strain (AID 171);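 also: 0% = growth of vehicle-treated control cultures of the same strain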; conditions: S. cerevisiae mlh1 strain growth inhibition, hits give high values
How it was run: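 Test agents were incubated with yeast bearing a defined DNA damage repair or cell cycle control alteration; values are growth inhibition normalised to vehicle-treated cultures.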

[11] = NCI Yeast Anticancer Drug Screen. Data for the sgs1 strain (AID 173);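 also: 0% = growth of vehicle-only control cultures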; conditions: S. cerevisiae sgs1 mutant, hits give high values
How it was run: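 Strain with an altered DNA repair or cell cycle pathway exposed to compound. Growth then measured. Value = inhibition versus vehicle control.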

[12] = NCI Yeast Anticancer Drug Screen. Data for the mlh1 rad18 strain (AID 175); conditions: S. cerevisiae mlh1 rad18 strain growth inhibition, hits give high values
How it was run: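 A repair-deficient yeast strain is exposed to test compound, and growth is scored relative to vehicle-treated controls.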

[13] = NCI Yeast Anticancer Drug Screen. Data for the rad18 strain (AID 177); conditions: S. cerevisiae rad18 mutant growth inhibition, hits give high values
How it was run: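 DNA-repair-defective yeast; compound treatment; growth inhibition scored against vehicle.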

[14] = at 5.0 µM (retest, dose inferred, filed as 0.5)
[15] = at 50.0 µM (retest, dose inferred, filed as 5.0)

Measured: growth inhibition

COC(=O)C1=C(C(=O)OC)CC(n2nnc(C(=O)OC)c2C(=O)OC)=CC1
inactive: [1]; at 1.2 µM 0% | [1]; at 3.7 µM 0% | [1]; at 11.0 µM -1% | [1]; at 33.0 µM -1% | [1]; at 100.0 µM -2% | [2]; at 1.2 µM -2% | [2]; at 3.7 µM -2% | [2]; at 11.0 µM -3% | [2]; at 33.0 µM -3% | [2]; at 100.0 µM 1% | [3]; at 1.2 µM -1% | [3]; at 3.7 µM -3% | [3]; [14] -1% | [3]; at 11.0 µM -3% | [3]; at 33.0 µM -2% | [3]; [15] 0% | [3]; at 50.0 µM 43.4% | [3]; at 100.0 µM -4% | [4]; at 1.2 µM -4% | [4]; at 3.7 µM -6% | [4]; [14] -1% | [4]; at 11.0 µM -5% | [4]; at 33.0 µM -4% | [4]; [15] -1% | [4]; at 50.0 µM 1.2% | [4]; at 100.0 µM -9% | [5]; [14] 6% | [5]; [15] -6% | [5]; at 50.0 µM 0.5% | [6]; at 1.2 µM -7% | [6]; at 3.7 µM -3% | [6]; at 11.0 µM -4% | [6]; at 33.0 µM -1% | [6]; at 100.0 µM -7% | [7]; [14] -2% | [7]; [15] -2% | [7]; at 50.0 µM -9.5% | [8]; at 1.2 µM -4% | [8]; at 3.7 µM -4% | [8]; [14] -1% | [8]; at 11.0 µM -3% | [8]; at 33.0 µM -6% | [8]; [15] 1% | [8]; at 50.0 µM -4.1% | [8]; at 100.0 µM -2% | [9]; at 1.2 µM -1% | [9]; at 3.7 µM -2% | [9]; at 11.0 µM -1% | [9]; at 33.0 µM -2% | [9]; at 100.0 µM -3% | [10]; at 1.2 µM -1% | [10]; at 3.7 µM -2% | [10]; at 11.0 µM -2% | [10]; at 33.0 µM -1% | [10]; at 100.0 µM -3% | [11]; at 1.2 µM -1% | [11]; at 3.7 µM -1% | [11]; at 11.0 µM -2% | [11]; at 33.0 µM -2% | [11]; at 100.0 µM 0% | [12]; [14] -2% | [12]; [15] 44% | [12]; at 50.0 µM 4.4% | [13]; at 1.2 µM 0% | [13]; at 3.7 µM 1% | [13]; at 11.0 µM 0% | [13]; at 33.0 µM -1% | [13]; at 100.0 µM 1%
